Laboratory results from PubChem BioAssay AID588689 (Southern Research Specialized Biocontainment Screening …, 2011).
Hit rate of the full screen: of about 340,000 compounds, about 1,000 (0.29%) were called active. Rule as the data show it: inconclusive = inhibition above about 29% without an active follow-up result; inactive = below that. Only a sample is shown. Results with a measured potency or affinity are listed apart.

Target: Genome polyprotein (Dengue virus type 2 (strain 16681-PDK53)) (UniProt P29991)
Assay: flavivirus cap methylation enzyme inhibition – biochemical, confirmation dose response, primary screen (AID 588689)
Conditions: Dengue-2 NS5 methyltransferase capping enzyme assay, at 25 µM, active compounds read high

inhibition, inactive:
O=C(CSc1nnc(Cc2ccccc2)n1-c1ccc(Cl)cc1)N1CCOCC1 -3.47%
N=C1C(c2ccccc2)=C(O)C2CCc3ccccc3N12 (centres undefined) -2.07%
CC(=O)N1CCN(c2ccc([N+](=O)[O-])cc2C#N)CC1 -1.43%
O=C1N/C(=C/c2cccn2-c2ccc(F)cc2)C(=O)N1Cc1ccccc1 -0.68%
O=C1NC(=O)N(Cc2ccccc2)C1=O 0%
O=C(CN1CCN(c2ccc(F)cc2)CC1)c1ccc2c(c1)OCO2 -2.07%
CC(=O)OC1C([N+]2(C)CCCCC2)C[C@H]2C3CC[C@H]4C[C@H](OC(C)=O)C([N+]5(C)CCCCC5)CC4(C)[C@H]3CCC12C (some centres undefined) -1.47%
O=C1C(SCCO)=C(SCCO)C(=O)c2ccccc21 -3.66%
Cn1c(SCc2ccccc2)nccc1=O 1.94%
COc1ccc(Nc2ncnc3sc(-c4ccccc4)cc23)cc1 -5.46%
CCN1C(=O)/C(=C/c2cccs2)S/C1=N\S(=O)(=O)c1ccc(C)cc1 -2.56%
O=C(NN1C(=O)/C(=C/c2cccs2)SC1=S)c1ccncc1 -4.6%
Cc1ccc(S(=O)(=O)NN2C(=O)/C(=C/c3ccccn3)SC2=S)cc1 14%
O=C(NN1C(=O)/C(=C/c2cccs2)SC1=S)c1ccccc1 -1.93%
Cc1cc(C)cc(OCC(=O)N/N=C/c2ccccn2)c1 6.27%
COc1cc2c(cc1OC)C(c1cccs1)N(C(=S)NC(C)C)CC2 (centres undefined) -5.35%
Cc1ccc(-c2nnn(CC(=O)N(Cc3ccccc3)C(C(=O)NC(C)(C)C)c3ccncc3)n2)o1 (centres undefined) -0.68%
Cc1cccc(C)c1OCC(O)Cn1c2ccccc2c2ccccc21 (centres undefined) -10.5%
CCCc1c(C)c2ccccc2[nH]c1=O -1.65%
Cc1ccc(C(=O)O)cc1NS(=O)(=O)c1ccc2c(c1)oc(=O)n2C -6.53%
O=C(O)c1cc(C(=O)O)cc(N2C(=O)CSC2=S)c1 -4.42%
O=C(O)c1cccc(N2C(=O)C3CC=CCC3C2=O)c1 (centres undefined) -1.37%
O=C(O)c1cccc(N2C(=O)c3ccc4c5c(ccc(c35)C2=O)C(=O)N(c2cccc(C(=O)O)c2)C4=O)c1 16.5%
Cc1cc(C)cc(N2C(=O)C=CC2=O)c1 -24.7%
N/C(=N\OC(=O)Oc1ccccc1)c1ccc(Cl)cc1 2.93%
COc1ccc(CNC(=O)c2cc(=O)c3cc(C)cc(C)c3o2)cc1 -5.29%
O=[N+]([O-])c1ccc(SCc2c(F)cccc2Cl)nc1 -6.18%
O=C(O)/C=C/C(=O)Nc1ccc(-c2ccccc2)cc1 -12.6%
O=C(O)/C=C/C(=O)Nc1ccc(C(=O)c2ccccc2)cc1 -4.59%
CC(C)CN(C(=O)CCCSc1nc2ccccc2[nH]1)c1c(N)n(Cc2ccccc2)c(=O)[nH]c1=O 2.91%
CC1(C)Cc2c(sc3[nH]c(=S)[nH]c(=O)c23)CO1 -1.64%
CCC1(C)Cc2c(sc3[nH]c(=S)[nH]c(=S)c23)CO1 (centres undefined) -4.57%
O=S(=O)(/N=C(\Nc1ccc(F)cc1)C(F)(F)F)c1ccccc1 3.78%
COc1ccc(C(=O)C(C)Oc2cccc(NC(=O)c3cccc([N+](=O)[O-])c3)c2)cc1 (centres undefined) 3.25%
NS(=O)(=O)c1ccc(N=Nc2ccc(O)c3ncccc23)cc1 13.7%
Cc1ccccc1N=Nc1ccc(O)c2ncccc12 -2.17%
CCN(CC)c1nc2ccccc2n(Cc2cccc(OC)c2)c1=O -2.37%
Cc1ccc(S(=O)(=O)N2CCC[C@H]2C(=O)OCC(=O)c2ccc3c(c2)NC(=O)CO3)cc1 -4.71%
CC(=O)Nc1ccccc1NC(=O)COc1cccc2ccccc12 -2.63%
O=C(COc1ccccc1C(=O)O)Nc1cccc2ccccc12 1.47%
O=C(Cc1cccc2ccccc12)Nc1cc(Cl)ccc1C(=O)O -1.36%
O=C(COc1ccccc1[N+](=O)[O-])Nc1cc(Cl)ccc1C(=O)O 0%
COc1cc(C(C(=O)NC2CCCC2)N(CCO)C(=O)Cn2nnc(-c3ccc(C)o3)n2)ccc1O (centres undefined) 0.83%
COc1ccc(CCNC(=O)CN(c2cc(OC)ccc2OC)S(=O)(=O)c2ccccc2)cc1 -15.3%
N#CC1(c2ccccc2)CCC(=NNS(=O)(=O)c2ccccc2)CC1 (centres undefined) -6.67%
CCn1c(SCC(=O)NC2CCCCC2)nnc1-c1cccs1 -2.08%
CCCc1[nH][nH]c(=O)c1C(c1ccc(Br)cc1)C(C#N)C#N (centres undefined) -1.4%
Cc1[nH]n(-c2ccccc2)c(=O)c1-c1ccc(Cl)cc1 -1.62%
Cc1[nH]n(-c2ccccc2)c(=O)c1C(C[N+](=O)[O-])c1ccc(Br)cc1 (centres undefined) 12.4%
Cc1[nH]n(-c2ccccc2)c(=O)c1C(C[N+](=O)[O-])c1ccc(Cl)cc1 (centres undefined) 4.51%
COc1ccc(C(c2c(C)[nH]n(C(N)=S)c2=O)C(C#N)C#N)cc1 (centres undefined) 28%
CCCc1[nH][nH]c(=O)c1C(c1ccc(Cl)cc1)C(C#N)C#N (centres undefined) -8.33%
Cc1[nH]oc(=O)c1N=Nc1ccc2[nH]c(=O)[nH]c2c1 -0.78%
Cc1c(NC(=O)Nc2cccc(Cl)c2Cl)c(=O)n(-c2ccccc2)n1C 3.9%
C/C(N)=C(/C#N)C(=O)COC(=O)[C@@H](NC(=O)c1ccccc1Cl)C(C)C -7.12%
CCCCc1nnc(SCC(=O)Nc2nccs2)n1CC -0.32%
CC1CCCN(S(=O)(=O)c2ccc3[nH]c(=O)cc(C(=O)NCCCN4CCCCCC4)c3c2)C1 (centres undefined) -5.49%
Cc1cccc(N2C(=O)c3ccc(Br)cc3C2=O)n1 -2.38%
NC1=C(Br)C(=O)c2ncccc2C1=O 20.2%
COC1=C(N)C(=O)c2nc(C)ccc2C1=O 12.3%
O=C1c2cccnc2-c2ncccc21 5.95%
O=C(OCC(=O)N1CCOCC1)c1ccc[nH]c1=O -3.24%
CCN(Cc1ccccc1)C(=O)CCNS(=O)(=O)c1cc(Br)cnc1N 2.62%
CC1CCN(c2nc3ccc(C(=O)N4CCN(Cc5ccc6c(c5)OCO6)CC4)cc3s2)CC1 -4.17%
COc1ccc2nc(N3CCC(C)CC3)c(C#N)cc2c1 14.4%
COc1ccc2nc(N3CCCC3)c(C#N)cc2c1 12.8%
CC(=O)Nc1ccc(NC(=O)C(C)OC(=O)CCC2CCCCC2)cc1 (centres undefined) 0.32%
CCN(C(=O)COC(=O)/C=C/c1ccc(Cl)c(Cl)c1)c1c(N)n(Cc2ccccc2)c(=O)[nH]c1=O 2.22%
COc1ccccc1OCCCCNC(C)(C)C -1.39%
O=C(Nc1ccc(S(=O)(=O)Nc2ncccn2)cc1)c1ccc(Br)o1 -3.89%
CC1(C)Cc2c(C#N)c(N)sc(=S)c2CO1 4.14%
N#Cc1c(N)sc2c1CCCCCC2 -3.42%
COc1cc2c(cc1OC)C(c1ccccc1F)NCC2 (centres undefined) -3.4%
O=C(CN1CCC(NC(=O)c2ccccc2Cl)CC1)NCc1ccccc1 -1.62%
COc1ccc(CNC(=O)C(C)N2CCN(S(=O)(=O)c3ccccc3F)CC2)cc1 (centres undefined) -2.2%
C=CCOc1ccc(/C=C2/C(=O)ON=C2C)cc1OC 28.1%
CCOc1ccc(Cl)cc1/C=C1/C(=O)ON=C1C 20.2%
CCOc1cc(/C=C2/C(=O)ON=C2C)ccc1O -24.5%
COc1cc(/C=C2/C(=O)ON=C2c2ccccc2)ccc1O -8.45%
CCOc1cc(/C=C2/C(=O)ON=C2C)ccc1OCc1ccc(F)cc1 24.8%
COc1ccc(/C=C2/C(=O)ON=C2c2ccccc2)cc1OC -17.6%
CCCOc1ccc(/C=C2/C(=O)ON=C2C)cc1Cl 12.4%
CCOc1cc(/C=C2\C(=O)ON=C2C)ccc1OCc1ccccc1 -8.01%
NC(=O)c1ccc(NC(=O)c2cccc(Oc3ccccc3)c2)cc1 -7.28%
CCn1c(CC(=O)Nc2ccccc2)nnc1SCc1nc2ccccc2c(=O)[nH]1 -0.79%
Nc1ncnc2c1ncn2[C@@H]1O[C@H](CNC(=O)[C@H](N)Cc2cscn2)[C@@H](O)[C@H]1O -4.56%
NC(=O)c1cc([N+](=O)[O-])ccc1NCc1cccc(N)c1 -0.8%
COC(=O)Cn1c(=NC(=O)c2ccc(Cl)s2)sc2cc(C)ccc21 4.02%
O=C(NC(=S)NCc1ccccc1)c1ccccc1[N+](=O)[O-] -9.35%
O=C(NCCc1ccccc1)C(=O)Nc1ccc2c(c1)OCCO2 -12.2%
O=C(c1ccc(Cl)c(Cl)c1)N1CCN(c2ccccn2)CC1 -2.38%
COCCN(C(=O)CSc1nnc(-c2ccccc2F)n1N)c1c(N)n(Cc2ccccc2)c(=O)[nH]c1=O 11.2%
CCOc1ccc(OCCCC(=O)NCCOc2ccccc2OC)cc1 -5.46%
Cc1cccc(OCC(=O)NC(=S)Nc2ccc(S(=O)(=O)NC3CCCCC3)cc2)c1 0%
